Sequences and labels used below:
T1: RBFOX1 RRM (Homo sapiens, UniProt Q9NWB1 109-208)
T1 sequence: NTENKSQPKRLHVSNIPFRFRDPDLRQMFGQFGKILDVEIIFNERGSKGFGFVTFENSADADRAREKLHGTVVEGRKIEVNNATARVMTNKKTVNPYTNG

B1: GCUGUAU (DNA:RNA)
RNA: GGGAGACCGGAAUUCAGAUUGUCCGCUGUAUUUAAAUCCCGUCGUAGCCACCA
DNA 1: CAATCTGAATTCCGGTCTCCC
DNA 2: TGGTGGCTACGACGGGATT
B2: AUACGAU (DNA:RNA)
RNA: B1 RNA with G25A, C26U, U27A, G28C, U29G
DNA 1: CAATCTGAATTCCGGTCTCCC
DNA 2: TGGTGGCTACGACGGGATT
B3: AUUCUCC (DNA:RNA)
RNA: B1 RNA with G25A, C26U, G28C, A30C, U31C
DNA 1: CAATCTGAATTCCGGTCTCCC
DNA 2: TGGTGGCTACGACGGGATT
B4: CACCUGC (DNA:RNA)
RNA: B1 RNA with G25C, C26A, U27C, G28C, A30G, U31C
DNA 1: CAATCTGAATTCCGGTCTCCC
DNA 2: TGGTGGCTACGACGGGATT
B5: GGGUCCG (DNA:RNA)
RNA: B1 RNA with C26G, U27G, G28U, U29C, A30C, U31G
DNA 1: CAATCTGAATTCCGGTCTCCC
DNA 2: TGGTGGCTACGACGGGATT
B6: GGUACUC (DNA:RNA)
RNA: B1 RNA with C26G, G28A, U29C, A30U, U31C
DNA 1: CAATCTGAATTCCGGTCTCCC
DNA 2: TGGTGGCTACGACGGGATT
B7: GUACUCU (DNA:RNA)
RNA: B1 RNA with C26U, U27A, G28C, A30C
DNA 1: CAATCTGAATTCCGGTCTCCC
DNA 2: TGGTGGCTACGACGGGATT
B8: CGUACUC (DNA:RNA)
RNA: B1 RNA with G25C, C26G, G28A, U29C, A30U, U31C
DNA 1: CAATCTGAATTCCGGTCTCCC
DNA 2: TGGTGGCTACGACGGGATT
B9: GGGUCGU (DNA:RNA)
RNA: B1 RNA with C26G, U27G, G28U, U29C, A30G
DNA 1: CAATCTGAATTCCGGTCTCCC
DNA 2: TGGTGGCTACGACGGGATT
B10: GGGGAGA (DNA:RNA)
RNA: B1 RNA with C26G, U27G, U29A, A30G, U31A
DNA 1: CAATCTGAATTCCGGTCTCCC
DNA 2: TGGTGGCTACGACGGGATT
B11: GGGGUAC (DNA:RNA)
RNA: B1 RNA with C26G, U27G, U31C
DNA 1: CAATCTGAATTCCGGTCTCCC
DNA 2: TGGTGGCTACGACGGGATT
B12: GGGGUCC (DNA:RNA)
RNA: B1 RNA with C26G, U27G, A30C, U31C
DNA 1: CAATCTGAATTCCGGTCTCCC
DNA 2: TGGTGGCTACGACGGGATT
B13: CGGGUAC (DNA:RNA)
RNA: B1 RNA with G25C, C26G, U27G, U31C
DNA 1: CAATCTGAATTCCGGTCTCCC
DNA 2: TGGTGGCTACGACGGGATT
B14: GGGGUCG (DNA:RNA)
RNA: B1 RNA with C26G, U27G, A30C, U31G
DNA 1: CAATCTGAATTCCGGTCTCCC
DNA 2: TGGTGGCTACGACGGGATT
B15: CGGGUCG (DNA:RNA)
RNA: B1 RNA with G25C, C26G, U27G, A30C, U31G
DNA 1: CAATCTGAATTCCGGTCTCCC
DNA 2: TGGTGGCTACGACGGGATT
B16: GGGUACU (DNA:RNA)
RNA: B1 RNA with C26G, U27G, G28U, U29A, A30C
DNA 1: CAATCTGAATTCCGGTCTCCC
DNA 2: TGGTGGCTACGACGGGATT
B17: AGCUCAC (DNA:RNA)
RNA: B1 RNA with G25A, C26G, U27C, G28U, U29C, U31C
DNA 1: CAATCTGAATTCCGGTCTCCC
DNA 2: TGGTGGCTACGACGGGATT
B18: ACUGACU (DNA:RNA)
RNA: B1 RNA with G25A, U29A, A30C
DNA 1: CAATCTGAATTCCGGTCTCCC
DNA 2: TGGTGGCTACGACGGGATT
B19: UAAAUCG (DNA:RNA)
RNA: B1 RNA with G25U, C26A, U27A, G28A, A30C, U31G
DNA 1: CAATCTGAATTCCGGTCTCCC
DNA 2: TGGTGGCTACGACGGGATT
B20: GAAAAGU (DNA:RNA)
RNA: B1 RNA with C26A, U27A, G28A, U29A, A30G
DNA 1: CAATCTGAATTCCGGTCTCCC
DNA 2: TGGTGGCTACGACGGGATT

Positions count from the first letter of the chain named. In all, about 16,000 sequences were measured (“ka relative to ugcaugu”: median about 0.0091, highest 2% from about 0.032 on). The full list was thinned out, with the highest values kept by preference.

The experiment deals with T1, RBFOX1 RRM. Put plainly: EMSA; HiTS-Eq, 1 nM pool, 10 min; buffer printed only for the single-RNA assays: 10 mM Tris pH 7.5, 150 mM NaCl, 3.4 mM EDTA, 0.001% NP-40, 30 C. As to conditions: tags: His6 N-terminal (pET28a); label: 5' 32P. In short, it runs like this: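 Purified RbFox RRM (wild type or mutant) was equilibrated for 10 min in 50 µL with 1 nM of a 5′-radiolabelled pool of RNA with 7 randomized nucleotides, its flanks annealed to DNA oligonucleotides, across increasing protein concentrations. Free RNA was separated by 8% native PAGE, excised, reverse-transcribed, PCR-barcoded and sequenced on an Illumina HiSeq 2500. Relative association constants came from read-count changes of each variant against the control reaction, normalised to the cognate motif.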
For B1, the binding signal is 0.013 KA relative to UGCAUGU.
Turning to B2, the binding signal was 0.00313 KA relative to UGCAUGU.
For B3, the binding signal is 0.00179 KA relative to UGCAUGU.
In the case of B4 it was 0.00791 KA relative to UGCAUGU.
In the case of B5, the binding signal was 0.0257 KA relative to UGCAUGU.
The result for B6 reads 0.032 KA relative to UGCAUGU.
In the case of B7 it was 0.0101 KA relative to UGCAUGU.
Turning to B8, the binding signal was 0.00584 KA relative to UGCAUGU.
The result for B9 reads 0.0214 KA relative to UGCAUGU.
In the case of B10 it was 0.0242 KA relative to UGCAUGU.
For the molecule B11, the binding signal is 0.0356 KA relative to UGCAUGU.
With B12, the binding signal was 0.0259 KA relative to UGCAUGU.
With B13, the binding signal is 0.0309 KA relative to UGCAUGU.
Take B14: the binding signal is 0.0492 KA relative to UGCAUGU.
Turning to B15, the binding signal is 0.0322 KA relative to UGCAUGU.
In the case of B16 it was 0.0165 KA relative to UGCAUGU; in that of B17, 0.00457 KA relative to UGCAUGU.
Consider B18, for which the binding signal is 0.00677 KA relative to UGCAUGU.
The result for B19 reads 0.00678 KA relative to UGCAUGU.
The result for B20 reads 0.00662 KA relative to UGCAUGU.

The values are drawn from article PMC9911399, “Two distinct binding modes provide the RNA-binding protein RbFox with extraordinary sequence specificity”.
